Experimental data from the supplement of paper PMC11006884.
Of roughly 6,500 targets only a part is listed; those with a hit were picked by preference. About 2% of all pairs of compound and target were hits. Unmarked numbers belong to inactive results.

Compound: COC(=O)C#Cc1ccccc1 [methyl 3-phenylpropiolate]
Test: log2 ratio of iodoacetamide-alkyne labeling of the cysteine site, DMSO over compound (competition); higher = stronger covalent engagement of the cysteine by the compound, active = 1 or more
Conditions: 500 µM; treatment time 1 h; system: HEK293T cell lysate
How it was run: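 For each cysteine, the log2 competition ratio is mean control-channel reporter intensity over mean compound-channel reporter intensity. HEK293T lysate (2 mg/mL) was exposed to vehicle or electrophile (500 µM, 1 h, ambient temperature), labelled with iodoacetamide alkyne (1 h), clicked to sCIP-TMT reagents, digested overnight with trypsin at 37 °C, streptavidin-enriched and analysed by Orbitrap Eclipse LC-MS/MS with FAIMS and FragPipe. Cysteines quantified in only one of three replicates, each with duplicate channels, were excluded.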

UniProt P54132, sequence (P54132 whole entry, looked up): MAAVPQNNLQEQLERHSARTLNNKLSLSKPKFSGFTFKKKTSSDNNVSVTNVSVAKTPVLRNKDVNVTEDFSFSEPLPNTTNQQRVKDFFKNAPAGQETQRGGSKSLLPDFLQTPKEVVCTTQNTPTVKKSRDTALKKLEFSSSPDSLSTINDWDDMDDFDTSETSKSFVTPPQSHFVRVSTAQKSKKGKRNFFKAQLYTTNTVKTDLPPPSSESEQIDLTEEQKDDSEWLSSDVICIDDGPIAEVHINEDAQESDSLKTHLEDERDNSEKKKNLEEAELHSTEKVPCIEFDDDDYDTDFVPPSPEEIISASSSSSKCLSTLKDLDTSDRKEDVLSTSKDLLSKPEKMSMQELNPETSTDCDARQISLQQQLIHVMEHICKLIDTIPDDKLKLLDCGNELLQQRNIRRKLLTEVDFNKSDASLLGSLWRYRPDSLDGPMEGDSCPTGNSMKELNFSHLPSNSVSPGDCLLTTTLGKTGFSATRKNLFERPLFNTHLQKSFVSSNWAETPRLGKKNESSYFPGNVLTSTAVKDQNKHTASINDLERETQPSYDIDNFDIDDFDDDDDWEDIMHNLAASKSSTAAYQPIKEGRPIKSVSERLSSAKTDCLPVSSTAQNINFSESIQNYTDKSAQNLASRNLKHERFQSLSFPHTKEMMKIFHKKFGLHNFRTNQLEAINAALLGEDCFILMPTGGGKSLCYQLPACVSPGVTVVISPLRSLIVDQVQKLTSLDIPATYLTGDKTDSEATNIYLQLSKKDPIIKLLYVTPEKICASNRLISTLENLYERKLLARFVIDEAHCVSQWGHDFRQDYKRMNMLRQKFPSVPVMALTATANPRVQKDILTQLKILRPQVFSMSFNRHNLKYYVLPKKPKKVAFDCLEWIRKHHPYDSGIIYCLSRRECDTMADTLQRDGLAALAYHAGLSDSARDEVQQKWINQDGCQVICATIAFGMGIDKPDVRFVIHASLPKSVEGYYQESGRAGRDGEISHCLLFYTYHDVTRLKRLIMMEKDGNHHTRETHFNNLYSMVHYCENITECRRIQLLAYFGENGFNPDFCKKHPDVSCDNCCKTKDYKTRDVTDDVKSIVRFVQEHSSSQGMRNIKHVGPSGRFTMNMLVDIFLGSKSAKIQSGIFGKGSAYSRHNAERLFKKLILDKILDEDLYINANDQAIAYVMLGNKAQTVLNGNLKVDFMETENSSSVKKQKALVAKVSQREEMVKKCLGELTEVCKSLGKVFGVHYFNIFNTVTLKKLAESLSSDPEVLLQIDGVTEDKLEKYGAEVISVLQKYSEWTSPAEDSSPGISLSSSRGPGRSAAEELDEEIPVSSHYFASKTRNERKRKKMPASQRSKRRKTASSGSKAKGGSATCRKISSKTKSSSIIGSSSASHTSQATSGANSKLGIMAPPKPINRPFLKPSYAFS
UniProt Q00653, sequence (Q00653 whole entry): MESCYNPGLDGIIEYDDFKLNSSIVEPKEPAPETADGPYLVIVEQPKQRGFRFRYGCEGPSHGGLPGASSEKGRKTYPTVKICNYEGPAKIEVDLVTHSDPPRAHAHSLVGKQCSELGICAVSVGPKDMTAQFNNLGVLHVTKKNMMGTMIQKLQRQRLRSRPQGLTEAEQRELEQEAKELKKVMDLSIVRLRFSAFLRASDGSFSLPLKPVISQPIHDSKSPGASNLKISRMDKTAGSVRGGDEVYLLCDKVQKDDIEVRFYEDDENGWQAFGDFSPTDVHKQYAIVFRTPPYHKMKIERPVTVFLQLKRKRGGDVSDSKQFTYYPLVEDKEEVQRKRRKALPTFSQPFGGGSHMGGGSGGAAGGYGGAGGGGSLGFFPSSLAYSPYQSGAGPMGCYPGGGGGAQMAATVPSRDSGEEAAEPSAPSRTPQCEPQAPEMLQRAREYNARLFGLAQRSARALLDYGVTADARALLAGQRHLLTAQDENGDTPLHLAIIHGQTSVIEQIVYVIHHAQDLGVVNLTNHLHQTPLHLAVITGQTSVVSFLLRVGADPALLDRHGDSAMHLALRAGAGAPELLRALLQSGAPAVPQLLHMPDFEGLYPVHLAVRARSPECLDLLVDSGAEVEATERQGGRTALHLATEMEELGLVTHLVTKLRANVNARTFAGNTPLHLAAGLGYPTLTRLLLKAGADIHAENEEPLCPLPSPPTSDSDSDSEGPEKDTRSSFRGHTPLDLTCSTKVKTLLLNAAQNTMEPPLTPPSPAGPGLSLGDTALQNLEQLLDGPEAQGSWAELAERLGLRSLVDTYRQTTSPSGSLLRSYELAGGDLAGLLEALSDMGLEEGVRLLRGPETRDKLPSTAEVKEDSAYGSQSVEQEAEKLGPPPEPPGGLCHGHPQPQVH
UniProt Q13418, sequence (Q13418 whole entry, looked up): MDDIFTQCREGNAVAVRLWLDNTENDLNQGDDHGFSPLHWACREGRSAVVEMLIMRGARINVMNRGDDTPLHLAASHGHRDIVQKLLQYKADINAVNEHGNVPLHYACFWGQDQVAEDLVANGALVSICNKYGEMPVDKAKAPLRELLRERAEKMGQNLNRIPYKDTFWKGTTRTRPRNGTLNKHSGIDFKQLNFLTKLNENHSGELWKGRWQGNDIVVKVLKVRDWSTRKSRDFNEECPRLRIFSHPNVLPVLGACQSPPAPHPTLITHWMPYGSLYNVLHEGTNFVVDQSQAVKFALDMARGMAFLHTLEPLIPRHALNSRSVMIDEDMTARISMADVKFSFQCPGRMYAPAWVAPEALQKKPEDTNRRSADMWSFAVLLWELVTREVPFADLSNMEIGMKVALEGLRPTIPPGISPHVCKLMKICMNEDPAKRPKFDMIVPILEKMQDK
UniProt Q13428, sequence (Q13428 whole entry, looked up): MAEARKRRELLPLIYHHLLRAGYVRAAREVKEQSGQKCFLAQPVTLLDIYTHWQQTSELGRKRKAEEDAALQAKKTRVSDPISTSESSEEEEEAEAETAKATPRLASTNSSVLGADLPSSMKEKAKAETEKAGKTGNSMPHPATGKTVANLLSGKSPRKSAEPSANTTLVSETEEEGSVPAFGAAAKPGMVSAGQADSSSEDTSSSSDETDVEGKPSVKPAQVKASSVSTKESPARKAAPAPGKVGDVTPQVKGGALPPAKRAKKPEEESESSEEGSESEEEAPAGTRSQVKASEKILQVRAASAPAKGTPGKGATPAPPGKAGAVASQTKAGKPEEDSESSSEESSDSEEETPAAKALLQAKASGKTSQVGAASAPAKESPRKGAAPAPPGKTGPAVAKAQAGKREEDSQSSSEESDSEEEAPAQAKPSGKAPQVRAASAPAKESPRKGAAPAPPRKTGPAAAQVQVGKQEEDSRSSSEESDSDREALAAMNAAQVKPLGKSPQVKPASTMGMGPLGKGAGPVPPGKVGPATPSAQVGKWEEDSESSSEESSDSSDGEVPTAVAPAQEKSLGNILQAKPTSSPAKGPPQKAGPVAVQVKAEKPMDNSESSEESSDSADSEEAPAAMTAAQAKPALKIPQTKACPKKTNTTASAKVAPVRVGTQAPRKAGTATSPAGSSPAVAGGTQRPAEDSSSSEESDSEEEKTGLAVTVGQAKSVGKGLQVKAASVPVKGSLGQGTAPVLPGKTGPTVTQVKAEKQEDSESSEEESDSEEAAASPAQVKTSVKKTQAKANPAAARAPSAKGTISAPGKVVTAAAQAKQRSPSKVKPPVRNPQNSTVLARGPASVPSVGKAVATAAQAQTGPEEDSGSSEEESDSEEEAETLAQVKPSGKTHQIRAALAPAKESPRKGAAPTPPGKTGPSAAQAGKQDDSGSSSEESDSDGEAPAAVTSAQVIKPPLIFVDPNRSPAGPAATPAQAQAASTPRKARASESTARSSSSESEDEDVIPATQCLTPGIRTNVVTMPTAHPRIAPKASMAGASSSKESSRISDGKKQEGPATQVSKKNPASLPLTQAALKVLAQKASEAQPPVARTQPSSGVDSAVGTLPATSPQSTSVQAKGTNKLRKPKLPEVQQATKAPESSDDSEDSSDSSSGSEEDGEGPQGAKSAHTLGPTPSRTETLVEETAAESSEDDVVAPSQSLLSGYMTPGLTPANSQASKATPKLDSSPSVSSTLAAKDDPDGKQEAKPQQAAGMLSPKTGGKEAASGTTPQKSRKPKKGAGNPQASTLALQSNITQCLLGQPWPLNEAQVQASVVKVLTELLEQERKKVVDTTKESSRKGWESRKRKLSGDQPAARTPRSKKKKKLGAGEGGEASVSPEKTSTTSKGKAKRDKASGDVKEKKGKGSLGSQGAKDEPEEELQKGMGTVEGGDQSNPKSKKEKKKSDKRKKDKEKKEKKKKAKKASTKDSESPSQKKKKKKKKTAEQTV
UniProt Q13643, sequence (Q13643 whole entry, looked up): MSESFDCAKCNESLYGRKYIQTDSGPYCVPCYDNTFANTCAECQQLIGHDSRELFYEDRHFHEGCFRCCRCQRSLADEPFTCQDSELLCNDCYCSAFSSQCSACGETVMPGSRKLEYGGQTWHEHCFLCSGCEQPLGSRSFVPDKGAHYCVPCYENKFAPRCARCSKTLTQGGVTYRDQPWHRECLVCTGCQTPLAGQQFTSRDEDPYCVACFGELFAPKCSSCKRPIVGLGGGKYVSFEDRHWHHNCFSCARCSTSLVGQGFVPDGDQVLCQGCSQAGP
UniProt P78417, sequence (P78417 whole entry, looked up): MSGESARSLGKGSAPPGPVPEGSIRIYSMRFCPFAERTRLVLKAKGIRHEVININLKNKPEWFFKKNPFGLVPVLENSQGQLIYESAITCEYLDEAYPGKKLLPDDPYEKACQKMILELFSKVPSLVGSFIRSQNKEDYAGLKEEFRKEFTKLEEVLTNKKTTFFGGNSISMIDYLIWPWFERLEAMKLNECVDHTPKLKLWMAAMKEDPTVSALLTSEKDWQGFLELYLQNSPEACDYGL

Target | log2 ratio of iodoacetamide-alkyne labeling
UniProt Q16512_C602 | 0.0536
ESPL1 C1369 (UniProt Q14674) | 0.218
THOP1 C682 (UniProt P52888) | 0.174
CBX2 C340 (UniProt Q14781) | 0.654
UniProt Q14574_C804 | 0.812
UniProt P62273_C39 | 0.0855
UniProt Q5MNZ6_C6 | 0.235
BMS1 C725 (UniProt Q14692) | 1.27 (active)
UniProt Q12905_C271 | 0.137
UniProt P55072_C209 | 0.132
BLM C685 (UniProt P54132) | 0.197
MORC3 C619 (UniProt Q14149) | 0.279
UniProt Q02040_C549 | 1.74 (active)
UniProt Q02750_C376 | -0.129
DYNC1H1 C4510 (UniProt Q14204) | 0.182
UniProt Q15365_C118 | 1.72 (active)
ILK C346 (UniProt Q13418) | 1.8 (active)
USP10 C254 (UniProt Q14694) | 0.49

Target | log2 ratio of iodoacetamide-alkyne labeling
GSTO1 C32 (UniProt P78417) | 2.51 (active)
UniProt Q15042_C873 | 0.165
HK2 C158 (UniProt P52789) | 0.246
TCOF1 C1298 (UniProt Q13428) | 0.666
TRIM28 C717 (UniProt Q13263) | -0.00982
OGDH C802 (UniProt Q02218) | -0.0839
NUMA1 C658 (UniProt Q14980) | -0.0504
SPTAN1 C1622 (UniProt Q13813) | -0.0196
NUBP1 C25 (UniProt P53384) | 2.24 (active)
PEX3 C65 (UniProt P56589) | 0.385
RPL7A C174 (UniProt P62424) | -0.0802
MARS C12 (UniProt P56192) | 0.428
UniProt P60891_C230 | 0.704
NFKB2 C57 (UniProt Q00653) | 1.24 (active)
FHL3 C150 (UniProt Q13643) | 0.146
UniProt P62834_C141 | 0.00921
UniProt Q13155_C23 | 1.24 (active)
RRP12 C261 (UniProt Q5JTH9) | 0.53
